Screens: PubChem BioAssay, several laboratories
NALP1 inh: inhibitors of NALP1 inflammasome in yeast; S. cerevisiae NALP1/ASC/caspase-1 growth, X-gal OD620, 72 h; inhibition, % at 10 µM; hit rate 0.61% among 280,000; AID 2071; in the data active means inhibition mostly above about 24%, no sharp cut-off; inactive means mostly below about 32%
CHT allo act: human CHT allosteric activation. Q9GZV3. hit rate 0.49% among 310,000. CHT-expressing cells, membrane potential dye, choline EC20; active compounds read high; LV-AA mutant CHT in HEK293 cells. B-score at 10 µM;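 active means initial fluorescence not abnormally high and integrated response B-score, plate-corrected, over 3 SD above library mean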
Target sequence (Q9GZV3 whole entry, looked up): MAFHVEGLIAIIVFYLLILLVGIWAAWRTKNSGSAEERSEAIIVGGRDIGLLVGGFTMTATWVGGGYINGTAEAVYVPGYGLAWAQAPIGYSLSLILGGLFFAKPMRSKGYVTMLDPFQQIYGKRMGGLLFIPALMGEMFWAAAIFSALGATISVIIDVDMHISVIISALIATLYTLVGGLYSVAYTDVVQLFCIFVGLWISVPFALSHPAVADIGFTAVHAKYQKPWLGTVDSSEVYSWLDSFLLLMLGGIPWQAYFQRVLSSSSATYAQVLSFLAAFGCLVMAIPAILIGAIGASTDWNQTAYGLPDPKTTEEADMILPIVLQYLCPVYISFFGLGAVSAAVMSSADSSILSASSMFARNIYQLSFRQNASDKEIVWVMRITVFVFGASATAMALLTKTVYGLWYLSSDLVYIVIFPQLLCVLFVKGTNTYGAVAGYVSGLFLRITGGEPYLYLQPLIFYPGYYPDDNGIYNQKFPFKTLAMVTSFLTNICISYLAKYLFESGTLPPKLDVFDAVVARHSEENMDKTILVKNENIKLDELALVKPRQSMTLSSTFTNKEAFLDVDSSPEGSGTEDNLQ
SUMO Mot1 rescue: blocks SUMOylation pathway, rescuing yeast Mot1-301 growth | hit rate 1% among 320,000 | AID 2716 | S. cerevisiae Mot1-301 growth rescue, ATP luminescence, 38.5C; percent above DMSO median, 100 means doubled | growth rescue, % at 18.8 µM;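 active means every valid replicate shows activation above 250% relative to neutral control wells; inactive means the rest, any valid replicate at or below 250%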;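 further: OY570 slx delta 5 strain wells were the positive control but not used for scaling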
A1 inh: inhibitors of the anti-apoptotic protein A1, read as caspase activation; MEF A1-2A-BIM cells, Caspase-Glo 3/7 luminescence, 3 h; percent of clofoctol response, vehicle zero; caspase activation, % (no concentration beside the values); hit rate 0.066% among 330,000; AID 2462;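 active means over half of replicate activation scores above 10%, or exactly half above 10 with the replicate mean above 10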
CHT inh: human CHT choline transport inhibition; B-score at 10 µM; Q9GZV3; hit rate 0.86% among 310,000; CHT-expressing cells, membrane potential dye, choline response; active compounds read low;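 active means B-score over 3 SD under the library average, and starting fluorescence ratio not unusually high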;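 further: choline stimulus applied at its EC90 after an EC20 pre-addition; B-score computed on integrated fluorescence ratio after choline addition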
NLRP3 yeast inh: NALP3 inhibition in yeast | inhibition, % at 10 µM | hit rate 0.39% among 330,000 | Yeast reconstituted NLRP3/ASC/caspase-1, beta-gal luminescence, 24 h;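 active means inhibition of 50% or more; inactive means inhibition below 50%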;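 further: plate controls were induced DMSO wells for no effect and uninduced yeast grown without galactose for full effect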
CHT inh conf: confirmation of human choline transporter CHT inhibitors. shares compounds with CHT inh. CHT-expressing cells, choline membrane potential dye; LV-to-AA substituted CHT, HEK293 cells. hit rate 70% among 2,400. CHT activity remaining % of control (active compounds read low), % at 10 µM;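 active means choline transporter activity left, mean of duplicates at 10 µM, below buffer-only control mean minus 3 SD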;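 further: depolarization triggered by choline at its EC90 following an EC20 pre-addition; 0% = hemicholinium-3 full block and 100% = buffer-only control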
HEK293 MPD ctr: counter-screen for CHT inhibitors: effect in parental HEK293 cells; shares compounds with CHT inh; hit rate 4% among 2,400; membrane potential dye, choline response; active = decrease or increase beyond buffer ±3SD; membrane potential ratio readout (active if shifted either direction beyond buffer ±3SD; no single direction) at 10 µM; AID 493222;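 further: parental cells lack the transporter so any hit is non-specific; ratio is peak minus trough fluorescence over baseline after EC90 choline challenge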
Starred values were filed as active, the others as inactive. This is a sample that favours compounds with a hit; in the whole collection about 3% have one here.

Screening CCCCn1c(SCc2nnc(-c3ccccc3)o2)nc2c1c(=O)n(C)c(=O)n2C returned NALP1 inh 26, CHT allo act inactive, SUMO Mot1 rescue 0, A1 inh -1, CHT inh -5.6*, NLRP3 yeast inh 11, CHT inh conf 34%* and HEK293 MPD ctr inactive.
Screening CCOc1cc(/C=N/NC(=O)CN2CCCCC2)ccc1OCc1cccc(Cl)c1 returned NALP1 inh 17, CHT allo act inactive, SUMO Mot1 rescue 70, A1 inh 1, CHT inh -6.6*, NLRP3 yeast inh 27, CHT inh conf 49%* and HEK293 MPD ctr inactive.
CCn1ncc(Br)c1C(=O)NC(C)c1ccccc1 (configuration not stated) was read as NALP1 inh -2, CHT allo act inactive, SUMO Mot1 rescue -4, A1 inh 1, CHT inh -5.8*, NLRP3 yeast inh 6, CHT inh conf inactive and HEK293 MPD ctr inactive.
For O=C1N[C@@H](Cc2cn(S(=O)(=O)c3c(F)c(F)c(F)c(F)c3F)c3ccccc23)C(=O)N[C@H]1Cc1ccccc1 the results were CHT allo act inactive, SUMO Mot1 rescue -4, A1 inh -1, CHT inh inactive and NLRP3 yeast inh 3.
CCOC(=O)c1ccc2nc(NC(=O)C(C)C)sc2c1 was read as NALP1 inh 29, CHT allo act inactive, SUMO Mot1 rescue 7, A1 inh -6, CHT inh inactive and NLRP3 yeast inh 24.
O=C(NC1CCCCC1)N(Cc1ccccc1)Cc1ccco1 was read as NALP1 inh 15, CHT allo act inactive, A1 inh 1, CHT inh -5.6*, NLRP3 yeast inh 21, CHT inh conf 70%* and HEK293 MPD ctr inactive.
`CCCn1nc(NS(=O)(=O)c2cccc3nonc23)c2cc3cccc(C)c3nc21` gave NALP1 inh -6, CHT allo act inactive, SUMO Mot1 rescue 10, A1 inh -2, CHT inh -6.3*, NLRP3 yeast inh 3, CHT inh conf 54%* and HEK293 MPD ctr inactive.
Screening C=CCN1C(c2cccc(C(F)(F)F)c2)=CS/C1=C(/C#N)c1nnc(N2CCOCC2)n1-c1ccccc1 returned NALP1 inh 32, CHT allo act inactive, SUMO Mot1 rescue -6, A1 inh 0, CHT inh -6*, NLRP3 yeast inh 20, CHT inh conf inactive and HEK293 MPD ctr inactive.
Screening COc1cc(CC(=O)OCC(=O)NCc2ccco2)cc(OC)c1OC returned SUMO Mot1 rescue 8, A1 inh -1 and NLRP3 yeast inh 8.
For COc1ccc(Br)cc1/C=N/n1c(-c2ccccc2)n[nH]c1=S the results were NALP1 inh 9, CHT allo act inactive, SUMO Mot1 rescue -3, A1 inh 0, CHT inh inactive and NLRP3 yeast inh 11.
`COC(=O)c1ccccc1C(=O)N1CCC(CCC(=O)NC2CC2)CC1` gave NALP1 inh 16, CHT allo act inactive, SUMO Mot1 rescue -10, A1 inh 0, CHT inh inactive and NLRP3 yeast inh 1.
For Cn1c(=O)[nH]c(=O)c2c1[nH]c(=S)n2Cc1ccc(Cl)cc1 the results were NALP1 inh -7, CHT allo act inactive, SUMO Mot1 rescue 4, A1 inh 0, CHT inh inactive and NLRP3 yeast inh 14.
Cc1cnc(C(=O)OCc2nc3ccsc3c(=O)[nH]2)cn1 was read as SUMO Mot1 rescue 1, A1 inh 1 and NLRP3 yeast inh 4.
`Cc1ccc(S(=O)(=O)Nc2cccc(S(=O)(=O)Nc3ccccc3C(=O)O)c2)c(C)c1` gave SUMO Mot1 rescue -3, A1 inh 1 and NLRP3 yeast inh -10.
For O=C(Nc1nc(-c2cccs2)c(C(=O)C(F)(F)F)s1)c1ccco1 the results were NALP1 inh 3, CHT allo act inactive, SUMO Mot1 rescue 44, A1 inh 0, CHT inh -5.2*, NLRP3 yeast inh 24, CHT inh conf inactive and HEK293 MPD ctr inactive.
COc1cccc(N=Nc2c(=O)[nH]n3c(=O)c4c([nH]c23)CCC4)c1 was read as NALP1 inh 0, CHT allo act inactive, SUMO Mot1 rescue 6, A1 inh -1, CHT inh inactive and NLRP3 yeast inh 16.
CS(=O)(=O)Nc1ccccc1C(=O)NCCSc1ccccc1 was read as NALP1 inh 30, CHT allo act inactive, SUMO Mot1 rescue 0, A1 inh 1, CHT inh -6.5*, NLRP3 yeast inh 14, CHT inh conf 71%* and HEK293 MPD ctr inactive.
CC1CCN(S(=O)(=O)c2ccc3c(c2)N(CC(=O)NCCCN2CCCCC2C)C(=O)CS3)CC1 (configuration not stated) was read as NALP1 inh 20, CHT allo act inactive, SUMO Mot1 rescue 69, A1 inh 0, CHT inh -5.5*, NLRP3 yeast inh 11, CHT inh conf 44%* and HEK293 MPD ctr inactive.
Screening CNc1nc(Nc2ccc(C(C)=O)cc2)nc(OC(C(F)(F)F)C(F)(F)F)n1 returned NALP1 inh 0, CHT allo act inactive, SUMO Mot1 rescue -18, A1 inh 0, CHT inh inactive and NLRP3 yeast inh -2.
Cc1ccc(CNC(=O)c2nnn(CC(=O)Nc3cc(C)cc(C)c3)c2N)cc1 was read as NALP1 inh 17, CHT allo act inactive, SUMO Mot1 rescue 124, A1 inh 0, CHT inh inactive and NLRP3 yeast inh 9.
For CCCc1nnc(NC(=O)c2nc(S(=O)(=O)Cc3cccc(C)c3)ncc2Cl)s1 the results were NALP1 inh -24, CHT allo act inactive, SUMO Mot1 rescue 1, A1 inh inconclusive, CHT inh -5.2*, NLRP3 yeast inh 5, CHT inh conf 30%* and HEK293 MPD ctr inactive.
`COc1ccccc1N1CCN(C(=O)C2CCN(S(=O)(=O)c3ccccc3F)CC2)CC1` gave SUMO Mot1 rescue -2, A1 inh 2 and NLRP3 yeast inh 17.
For COc1ccccc1-c1nnc(C2CCN(S(=O)(=O)c3ccccc3[N+](=O)[O-])CC2)o1 the results were NALP1 inh -6, CHT allo act inactive, SUMO Mot1 rescue 7, A1 inh 0, CHT inh inactive and NLRP3 yeast inh 3.
